# Hit rate of the full screen: of about 1,900 compounds, about 250 (13%) were called active. About 4% were inconclusive and are not listed.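 How the source made its calls: active means fitted curve reaches 40% rescue activity at or below the top valid dose, in every test run; inconclusive means test runs disagree, some active and some inactive; inactive means every run misses the threshold or moves the wrong way.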 The list is a sample of the results. Results with a measured potency or affinity are listed apart.
# Test: rescue of simvastatin-induced ATP loss – cell-based, C2C12 myotubes, ATP luminescence, cherry pick, dose response (AID 624405);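 further: myotubes are challenged with simvastatin at 10 µM to lower ATP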
# Settings: 48 h, scaled: DMSO wells 0, geranylgeraniol wells 100; series mostly up to 19.5 µM
row,SMILES,outcome
1,Clc1ccc(Cn2ncc3c(N4CCOCC4)ncnc32)cc1,inactive
2,CC(C)CNc1ncnc2c1cnn2Cc1ccc(Cl)cc1,inactive
3,CCC(C)Nc1ncnc2c1cnn2Cc1ccc(Cl)cc1 (configuration not stated),inactive
4,CCN(CC)c1ncnc2c1cnn2Cc1ccc(Cl)cc1,inactive
5,Cc1ccc(Cn2ncc3c(NCCCN(C)C)ncnc32)cc1,inactive
6,Cc1ccc(Cn2ncc3c(N4CCCC4)ncnc32)cc1,inactive
7,COc1ccccc1N1CCN(C(=O)c2cc(-c3ccc(F)cc3)[nH]c2C)CC1,inactive
8,COc1cc(C)c(S(=O)(=O)n2ccc(C)n2)cc1C,inactive
9,C[C@@H]1CN([C@@H](C)CO)C(=O)c2cc(C3=CCCCC3)cnc2O[C@H]1CN(C)Cc1ccccc1F,inactive
10,CC(=O)Nc1sc2c(c1C#N)CCC(C)C2 (configuration not stated),inactive
11,Cc1noc(C)c1NC(=O)Nc1ccc2c(c1)CC(=O)N([C@H](C)CO)C[C@H](C)[C@@H](CN(C)Cc1ccc(Oc3ccccc3)cc1)O2,inactive
12,C[C@H]1CCCCO[C@H](CN(C)S(=O)(=O)c2cccs2)[C@@H](C)CN([C@@H](C)CO)C(=O)c2cc(NC(=O)Nc3ccc(F)cc3)ccc2O1,inactive
13,C[C@H](CO)N1C[C@H](C)[C@H](CN(C)Cc2ccc(Oc3ccccc3)cc2)Oc2ccc(NC(=O)Nc3ccc(C(F)(F)F)cc3)cc2CC1=O,inactive
14,C[C@H](CO)N1C[C@H](C)[C@@H](CN(C)Cc2ccc(-c3ccccc3)cc2)Oc2ccc(NC(=O)c3ccncc3)cc2CC1=O,inactive
15,Cc1c(Cl)cccc1NC(=O)CNC(=O)Cc1n[nH]c(=O)c2ccccc12,inactive
16,C[C@@H]1CCCCO[C@@H](CN(C)C(=O)Nc2cccc3ccccc23)[C@H](C)CN([C@H](C)CO)C(=O)c2cc(NS(=O)(=O)c3ccc(Cl)cc3)ccc2O1,inactive
17,N#Cc1nc(-c2ccco2)oc1NCCCn1ccnc1,inactive
18,N#Cc1nc(COc2ccccc2)oc1N1CCOCC1,inactive
19,O=C(Nc1ccc(S(=O)(=O)N2CCCCCC2)cc1)c1ccco1,inactive
20,CCCOc1cc(C)c(Cl)cc1S(=O)(=O)N(CC)CC,inactive
21,Cc1ccc(S(=O)(=O)Nc2ccc3c(c2)C(=O)N([C@@H](C)CO)C[C@@H](C)[C@H](CN(C)Cc2ccc(Cl)c(Cl)c2)O3)cc1,inactive
22,C[C@@H]1CCCCO[C@H](CN(C)C(=O)Nc2ccc(F)cc2)[C@H](C)CN([C@@H](C)CO)C(=O)c2cc(NC(=O)Cc3ccccc3)ccc2O1,inactive
23,CC(C)c1ccc(CNc2nc3nc4c(c(=O)n3[nH]2)CCC4)cc1,inactive
24,Cc1ccc(S(=O)(=O)Nc2ccc3c(c2)CC(=O)N([C@@H](C)CO)C[C@H](C)[C@@H](CN(C)S(=O)(=O)c2cccs2)O3)cc1,inactive
25,CN(CC(=O)NCc1ccco1)CC(=O)Nc1ccc(F)c(F)c1F,inactive
26,COc1cc(NC(=O)COC(=O)c2cc(S(=O)(=O)N3CCOCC3)ccc2F)cc(OC)c1,inactive

row,SMILES,outcome
1,COc1cc2c(C(=O)NCCCN3CCN(c4cccc(Cl)c4)CC3)cn(C)c(=O)c2cc1OC,inactive
2,COc1ccc(S(=O)(=O)Nc2ccc3c(c2)C(=O)N([C@@H](C)CO)C[C@@H](C)[C@H](CN(C)C(=O)Nc2cccc4ccccc24)OCCCC[C@@H](C)O3)cc1,inactive
3,Cc1csc(SCC(=O)Nc2cccc(S(=O)(=O)N3CCCC3)c2)n1,inactive
4,COc1cccc(NC(=O)CSc2nc(C)cs2)c1,inactive
5,COc1ccc(S(=O)(=O)Nc2cccc3c2O[C@H](CN(C)C(=O)Nc2ccc(C(F)(F)F)cc2)[C@H](C)CN([C@H](C)CO)C3=O)cc1,inactive
6,C[C@H](CO)N1C[C@H](C)[C@H](CN(C)Cc2ccc(Oc3ccccc3)cc2)Oc2ccc(NC(=O)Nc3ccc(F)cc3)cc2CC1=O,inactive
7,C[C@@H]1CN([C@@H](C)CO)C(=O)c2cc(C#Cc3ccccc3F)cnc2O[C@H]1CN(C)S(=O)(=O)c1ccccc1F,inactive
8,CCN(CC)CC(=O)n1c2c(c3ccccc31)CCCC2,inactive
9,Clc1ccc(Cn2ncc3c(NCc4ccccc4)ncnc32)cc1,inactive
10,O=C(Nc1ccc(S(=O)(=O)N2CCC(C(=O)NC3CCCCC3)CC2)cc1)c1ccco1,inactive
11,Nc1ccc2c(S(=O)(=O)O)cccc2c1S(=O)(=O)O,inactive
12,O=C(Cn1nnc(-c2ccncc2)n1)N(C1CCCCC1)C1CCCCC1,inactive
13,COCCn1nnnc1CN(CCc1ccc(OC)c(OC)c1)Cc1cc2ccc(C)cc2[nH]c1=O,inactive
14,COc1ccc(NC(=O)Nc2ccc3c(c2)CC(=O)N([C@@H](C)CO)C[C@@H](C)[C@H](CN(C)C(=O)Nc2cccc4ccccc24)O3)cc1,inactive
15,O=C(CCC1COc2ccccc2O1)Nc1ccccn1 (configuration not stated),inactive
16,C[C@@H]1CCCCO[C@@H](CN(C)S(=O)(=O)c2ccc(Cl)cc2)[C@@H](C)CN([C@@H](C)CO)C(=O)c2cc(NS(C)(=O)=O)ccc2O1,inactive
17,C[C@@H]1CCCCO[C@@H](CN(C)S(=O)(=O)c2ccc(Cl)cc2)[C@@H](C)CN([C@H](C)CO)C(=O)c2cc(NS(C)(=O)=O)ccc2O1,inactive
18,CCC(=O)c1ccc(OCC(=O)O)cc1,inactive
19,COc1cc(OC)cc(-c2nc3nc(C)c(CCC(=O)O)c(C)n3n2)c1,inactive
20,O=C(CSc1nnc2ccccn12)NNC(=O)c1cccc(Cl)c1,inactive
21,COC(=O)c1ccc(CSc2nc3c(cnn3-c3ccc(C)c(C)c3)c(=O)[nH]2)o1,inactive
22,COc1ccc(S(=O)(=O)Nc2ccc3c(c2)C(=O)N([C@H](C)CO)C[C@H](C)[C@@H](CN(C)S(=O)(=O)c2ccc(F)cc2)OCCCC[C@H](C)O3)cc1,inactive
23,COc1ccc(CC(=O)Nc2cc(C)on2)cc1,inactive
24,C[C@@H]1CCCCO[C@H](CN(C)C(=O)Cc2ccccc2)[C@@H](C)CN([C@@H](C)CO)C(=O)c2cc(NS(=O)(=O)c3cn(C)cn3)ccc2O1,inactive
25,O=S(=O)(c1ccccc1C(F)(F)F)N1CCN(S(=O)(=O)c2ccccc2C(F)(F)F)CC1,inactive
26,CN1C(=O)c2cc(NC(=O)c3cnccn3)ccc2OC[C@H]2O[C@H](CC(=O)NCC3CCCCC3)CC[C@H]21,inactive
